# In ChEMBL document CHEMBL4513216, “Probing the Open Global Health Chemical Diversity Library for Multistage-Active Starting Points for Next-Generation Antimalarials” (ACS Infect Dis, 2020):
# Hit rate of the full screen: of about 69,000 compounds, about 8,600 (12%) showed an effect of 50% or more. The sample as a whole holds a higher share of strong results than the screen did.
# Tested on: Plasmodium berghei
# Test: Screen against P. berghei liver stage (PbLuc), transformed with Luciferase, at 10uM
# Assay type: functional, HepG2
# Conditions: tested at 10 uM
row,SMILES,INHIBITION [%]
1,Nc1cc(-c2cccs2)nn(CC(=O)N2CCc3ccccc32)c1=O,72.2
2,NC(=O)Cc1csc(NC(=O)C2CSCCC(=O)N2)n1 (stereo not drawn),32.1
3,O=C(c1ccco1)N1CCC(n2nc(-c3cccs3)ccc2=O)CC1,5.11
4,O=C(c1ccnc(C2CCNCC2)c1)N1CCCC1,7.43
5,O=S(=O)(NCC1(c2cccs2)CCCC1)c1cccnc1,-43.5
6,c1cncc(CC2CN(c3cccnc3)CCO2)c1 (stereo not drawn),-43
7,Cn1ncc2c(NC3CCC3)nc(-c3ccncc3)nc21,33.7
8,CCN(Cc1ccncc1)c1cc(C2CCCNC2)nc(C)n1 (stereo not drawn),53.7
9,Cc1noc(CN(Cc2cccc(C#N)c2)Cc2ccco2)n1,-9.82
10,O=C(Nc1c(N2CCCC2)cccc1N1CCCC1)c1ccccn1,55.4
11,CN1CCCC(C(=O)N2CCC(Oc3ncccn3)CC2)C1 (stereo not drawn),30.5
12,NC(=O)C1CCN(C(=O)CCSCc2ccccc2)CC1,17.2875
13,CC(C)c1nccn1C1CCCN(C(=O)CN(C)C2CC2)C1 (stereo not drawn),19.6
14,NCC1CCC(C(NC(=O)C2CC2)c2ccccn2)CC1 (stereo not drawn),29.3
15,COCCNc1ccccc1CNC(=O)NCc1nc(C)c(C)s1,72
16,COc1ccc(C(C)(C)C)cc1CN1CCn2c(CO)nnc2C1,48.4
17,CCn1nc(C)c(NC(=O)CN2CC[C@H](CO)[C@@H](O)C2)c1C,10.6
18,O=C(NCc1ccc(Cl)cc1)C1=NOC2(CCNC2)C1 (stereo not drawn),1.71
19,CCCC(=O)N1CCCCC1c1nc(N(C)C)ncc1-c1cc(C)no1 (stereo not drawn),23.1
20,Cc1ccsc1CN(C)Cc1nc2c(cnn2C)c(=O)[nH]1,26.3
21,Cc1noc([C@@H](C)NCc2ccc(F)cc2)c1C(=O)O,-4.82
22,O=C(NCCNC1CCCC1)c1cccs1,-0.902
23,Cc1cc(C)nc(NC2CCC(=O)N(C)C2)n1 (stereo not drawn),11.5
24,C[C@@H]1C[C@H]2CN(C(=O)c3ccncn3)C[C@H]2O1,-0.813
25,CCN(CC)C(=O)N1CCOCC1c1c(C)nn(C)c1C (stereo not drawn),10.7

row,SMILES,INHIBITION [%]
1,Cc1cc(C2CCCN2C(=O)c2cc3c(s2)CCC3)no1 (stereo not drawn),15.3
2,CC(=O)Nc1ccsc1C(=O)N1CC[C@H]2CC[C@@H](C1)N2C,33.3
3,COc1nn(C)c2c1CCCN(C(=O)c1cccc(C)n1)C2,31.2
4,O=C(c1ccco1)N1CCO[C@@H]2CN(Cc3nccs3)CC[C@@H]2C1,-5.89
5,O=C(C(c1ccccc1)S(=O)(=O)c1ccccn1)N1CCCC1 (stereo not drawn),14.2
6,CN1CCN(S(=O)(=O)c2cccc(F)c2)Cc2cccnc21,65.7
7,CCc1ccccc1Nc1noc2c1CN(C(=O)C1CCCO1)CC2 (stereo not drawn),-9.32
8,O=C(O)c1ccccc1CN1CCC2(Cc3ccccc3CNC2=O)C1 (stereo not drawn),40
9,Cc1ccc(CN2Cc3c(C(=O)N4CCOCC4)nn(C)c3C2)s1,-17.1
10,CCCn1cnnc1CN(C)C(=O)C1CCCN(C2CCN(C)CC2)C1 (stereo not drawn),-21.3
11,Cc1cnn(CC2CCCCN2C(=O)Cc2c(C)noc2C)c1 (stereo not drawn),8.53
12,O=C(NC1CC1)c1ccnc(N2CCOC(c3ccc(Cl)cc3)C2)c1 (stereo not drawn),67.7
13,CC(=O)N1CCN(Cc2ccco2)CC2(CC(=O)N(C)C2)C1 (stereo not drawn),19.8
14,O=C(NCC1CCN(CCc2ccccc2)C1)c1c(F)cccc1F (stereo not drawn),45.1
15,CC(=O)N1CCc2c(nc(N(C)C)nc2N(C)CCC2CCCCO2)C1 (stereo not drawn),-10.4
16,Cn1ncc(C(=O)N2CCN(CCS(C)(=O)=O)CC2)c1Cl,30.95
17,COc1ncccc1-c1ncccc1NC(=O)C(C)C,24.3
18,COCC(=O)NCc1ccc(-c2ccccc2C(=O)O)cn1,-26.7
19,Cc1noc(C2CCCN(C(=O)c3cc(Cl)c(Cl)n3C)C2)n1 (stereo not drawn),51.4
20,Clc1ccc2oc(C3CCN(Cc4cccnc4)CC3)nc2c1,73.4
21,Cn1nnc2c1C(COCc1ccccn1)CN(C(=O)c1ccsc1)C2 (stereo not drawn),1.9
22,CN1CCC(c2cccc(CCC(=O)NCC(N)=O)n2)CC1,-6.92
23,CC(C)c1n[nH]c(C2CN(C(=O)c3cc4c(s3)CCC4)CCO2)n1 (stereo not drawn),52.3
24,COCCN1CCC12CCN(C(=O)c1ccc3[nH]ccc3c1)C2 (stereo not drawn),27.6
25,CN1CCC(C(=O)NCCC2CN(c3cnn(C)c(=O)c3)CCO2)CC1 (stereo not drawn),23.6

row,SMILES,INHIBITION [%]
1,CCc1nc(C2CCCN(C(=O)c3c(C)noc3C)C2)no1 (stereo not drawn),45.1
2,CS(=O)(=O)NCC1CCCN(C(=O)c2cccc(F)c2)C1 (stereo not drawn),38.5
3,Cc1cnc(N2CCc3c(CN(C)Cc4ccco4)cncc3C2)nc1,66.8
4,Cc1nn(-c2ccccc2)nc1C(=O)N1CCCC(n2cccn2)C1 (stereo not drawn),17.4
5,CN1CCc2ncc(CNC(=O)c3cccn3C)n2CC1,20.9
6,CSCC(=O)N1C[C@@H]2CC[C@H]1CN(Cc1ccccc1)C2,-79.7
7,CCc1ncnc(N2CCOCC2C2CC2)c1F (stereo not drawn),57.5
8,Cc1csc(N2CCN(C(=O)C3(C#N)CCCCC3)CC2)n1,24.635
9,CCCc1nc(N2CCCCCC2)c2c(n1)c(C)nn2CC,78.4
10,CN(C)c1ccnc(C2CCCN2)n1 (stereo not drawn),10.45
11,COC(=O)CN(C(=O)c1ccc(-n2ccnc2)cc1)C1CC1,6.23
12,CNc1cc(C)nc(C2COCCN2Cc2csc(C)n2)n1 (stereo not drawn),53.6
13,CN(CCc1ccccn1)C1CCCN(Cc2noc(C3CC3)n2)C1 (stereo not drawn),24.1
14,Cc1c(NC(=O)CN2CCN(C3CCCC3)C(=O)C2)cnn1C,7.85
15,CNc1nc(C)c(C(=O)N2CCCCC2CCc2ccccc2)s1 (stereo not drawn),-14.7
16,CC(C)OCCCN(Cc1ccncc1)Cc1cccc(F)c1F,-12.9
17,Cc1cccc(CN2C(=O)CO[C@@H]3CN(Cc4cnn(C)c4)C[C@H]32)c1,45.2
18,CC(C)C1=NOC2(CCN(Cc3c[nH]c4ccccc34)CC2)C1,75.6
19,Cn1ccnc1C(=O)NCc1cc(=O)n2c(n1)CN(CC1CC1)CCC2,4.02
20,O=C(O)C1CN(c2cccc(Cl)c2)CCO1 (stereo not drawn),-6.92
21,c1ccc(-c2cc(CNCCCN3CCCCC3)c3nnnn3c2)cc1,-38.2
22,COc1cc(Br)c(CNC2CCCNC2=O)cc1OC (stereo not drawn),36.5
23,COCCc1noc(CN2CCc3nn(C(C)C)c(=O)cc3C2)n1,48.2
